Measured values as given in PubChem BioAssay (Tox21).
Values without a mark were called inactive. The source made the active and inactive calls. The call rests on the fitted dose curve; in most records, active means well fitted curve in the direction sought with a large enough effect in the repeat runs; inconclusive means weak or mixed curves; inactive means flat fitted curve, though single readings scatter.

test: qHTS assay to test for compound auto fluorescence at 590 nm (red) in HEK293 cells (AID 720679); details: red autofluorescence 540/590 nm; series mostly up to 91.3 µM; fluorescence, % of fluorescent control: at the top concentration
Outline: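 HEK293 cells (2,000/well, medium with 10% dialyzed FBS) attached for 4-5 hr at 37C, received 23 nL compound and were incubated overnight at 37C, 5% CO2. Red fluorescence was then read at 540/590nm Ex/Em, referenced to Rose Bengal sodium.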
On the % scale 0 is the no-effect control and ±100 the full control effect.

Compound	fluorescence, % of fluorescent control	outcome
Cc1occc(=O)c1OC(=O)C(C)C	-0.333%	
CC(C)C(=O)c1c(C(C)C)nn2ccccc12	0.115% [at 46 µM]	
NC(N)=Nc1nc(CSCC/C(N)=N/S(N)(=O)=O)cs1		inactive
CO[Si](OC)(OC)c1ccccc1	0.0933%	
CN1C(=O)c2ccc([N+](=O)[O-])cc2C1=O	-0.0602%	
CCOc1ccccc1C(N)=O		inactive
CC(C)(O)CCC(C)(C)O	0.293% [at 95.7 µM]	
[Cl][In]([Cl])[Cl]		inactive
CCn1cc(C(=O)O)c(=O)c2cc(F)c(N3CCNC(C)C3)c(F)c21 (stereo not given)		inactive
O=C(O)CP(=O)(O)O	0.125% [at 46 µM]	
